Assay outcomes: PubChem BioAssay, several laboratories
Bim-Mcl-1 = human Bim-Mcl-1 interaction inhibition. Bead-based flow cytometry, Bim peptide-Mcl-1 binding. inhibition, % at 10 µM. hit rate 0.1% among 190,000; in the data active = inhibition above about 40%
Target sequence (Q07820 whole entry, looked up): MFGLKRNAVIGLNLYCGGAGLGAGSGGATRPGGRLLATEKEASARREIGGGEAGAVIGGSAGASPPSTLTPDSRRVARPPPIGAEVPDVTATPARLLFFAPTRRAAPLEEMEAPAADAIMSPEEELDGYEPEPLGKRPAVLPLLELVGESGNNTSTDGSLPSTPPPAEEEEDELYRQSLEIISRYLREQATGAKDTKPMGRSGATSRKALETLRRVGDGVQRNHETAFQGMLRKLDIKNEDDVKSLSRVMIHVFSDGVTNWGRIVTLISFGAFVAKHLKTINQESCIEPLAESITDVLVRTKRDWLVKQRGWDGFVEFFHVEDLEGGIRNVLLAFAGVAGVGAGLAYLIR
14-3-3 Bad PPI = disrupts binding of bovine 14-3-3 zeta to phospho-Bad peptide; P63103; TR-FRET 14-3-3zeta/Dy647-pBad peptide displacement, 1 h; inhibition, % at 21.7 µM; hit rate 0.71% among 220,000;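 active = inhibition above about 70%, limit read from the data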
Mcl1 Bid PPI = disrupts binding of human Mcl-1 to Bid peptide. Q07820. TR-FRET Mcl-1/Bid-Dy647 peptide binding, 1536-well. inhibition, % at 21.7 µM. hit rate 0.97% among 220,000;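 active = compounds that cut the binding signal by more than half at the single screening dose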;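 also: His-tagged Mcl-1 with europium anti-His antibody binding Bid BH3 peptide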
Mcl1-Noxa inh = disrupts binding of human Mcl-1 to Noxa peptide | inhibition, % at 21.7 µM | Q07820 | hit rate 1.5% among 220,000 | TR-FRET Mcl-1/Noxa peptide binding, 2 h;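 active = compounds that cut the protein-peptide binding signal by more than 50% relative to plate controls in a single-dose test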;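 also: His-tagged Mcl-1 with rhodamine Noxa BH3 peptide and terbium anti-His antibody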
MCL1-BIM inh = MCL1-BIM-BH3 interaction inhibition (human); Q07820; GST-MCL1 / FITC-Bim-BH3 fluorescence polarization; inhibition, % at 10.9 µM; hit rate 0.68% among 320,000;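 active = inhibition above the mean inhibition of all tested compounds plus 3 SD, set per campaign, cut at about 40% in these data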;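 also: higher means more loss of mP so more displacement of Bim peptide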
Of the large screens only hits and unclear results are named; the others gave an inactive call. A selection: hits, their analogues and other compounds. The true share with any hit is near 2.5%.

CC(=O)C1=C(c2ccccc2)NC(=S)NC1c1cc(Cl)c(OC(C)C)c(Cl)c1 (stereo not given)	none
O=C(COc1c(Br)cc(Br)c2cccnc12)N1CCc2ccccc2C1	none
COc1ccc(/C=N/NC(=O)c2ccc(C)cc2)cc1CN1CCN(c2ccc(F)cc2)CC1	none
CCCOc1cccc(CN2CCCCC2c2cccnc2)c1 (stereo not given)	Mcl1 Bid PPI 70
CCCCn1c(N)c(Br)c(=O)[nH]c1=O	none (no result: Bim-Mcl-1)
OCCN1CCN(CC(O)COc2ccc(-c3ccccc3)cc2)CC1 (stereo not given)	14-3-3 Bad PPI 84
Cc1ccc(NC(=O)C(=O)NCc2ccc(/C=C(/C#N)C(=O)NCc3cccnc3)o2)cc1C	Mcl1 Bid PPI 95
CCOCCCNC(=S)N1CCC(C(=O)c2ccc3c(c2)OCCO3)CC1	Mcl1-Noxa inh 72
Cc1cccc(NC(=O)CN2C(=O)N/C(=C/c3ccc(C)s3)C2=O)c1	none
O=C(/C=C/c1ccco1)Nc1cccc(C(=O)Nc2ccccc2C(=O)O)c1	Mcl1-Noxa inh 57 (no result: Bim-Mcl-1)
O=C(O)CCCC(=O)Nc1cccc(C(=O)Nc2ccccc2C(=O)O)c1	Mcl1 Bid PPI 82
COC(=O)c1ccc(COc2cccc3c2CCN(Cc2ccccc2)C3=O)o1	none
COC(=O)/C(=N/Nc1ccccc1)N1CCCc2ccccc21	Mcl1 Bid PPI 95
OCCNc1nc(Nc2ccccc2)nc(Nc2ccccc2)n1	Mcl1-Noxa inh 91.7
COC(=O)c1ccc(Nc2nc(-c3ccncc3)nc3ccccc23)cc1	none (no result: Bim-Mcl-1, 14-3-3 Bad PPI, Mcl1 Bid PPI, Mcl1-Noxa inh)
COc1ccc(NC(=O)CSc2nnc(-c3ccco3)c(-c3ccco3)n2)cc1OC	none (no result: Bim-Mcl-1, 14-3-3 Bad PPI, Mcl1 Bid PPI, Mcl1-Noxa inh)
COc1ccc(S(=O)(=O)Nc2ccccc2Cl)cc1NC(C)=O	14-3-3 Bad PPI 91
CCOC(=O)c1ccccc1NC(=O)COc1coc(CN2CCc3ccccc32)cc1=O	none (no result: Bim-Mcl-1, 14-3-3 Bad PPI, Mcl1 Bid PPI, Mcl1-Noxa inh)
O=[N+]([O-])c1ccc(NC(=S)NCCc2ccc(Cl)cc2)cc1	Mcl1 Bid PPI 93.6
O=C1CC2(CCCC2)CC(=O)N1CCCCN1CCN(c2ncccn2)CC1	none
O=C(Nc1cccnc1)c1ccco1	none
CCn1c(CSc2nc3ccccc3s2)nnc1SCC(=O)c1ccc(Cl)cc1	none
OC(COCc1ccc2c(c1)OCO2)CN1CCN(Cc2ccccc2)CC1 (stereo not given)	14-3-3 Bad PPI 79, Mcl1 Bid PPI 52
CCOc1cc(N2CCOCC2)c(OCC)cc1NC(=O)COc1ncnc2ccccc12	none
COc1ccc(/C=N/NC(=O)c2nn(-c3ccc(Cl)cc3)c(=O)c3c(N)scc23)cc1	Mcl1-Noxa inh 57.2
COc1cccc(/C=N/n2c(SC)nnc2-c2ccccc2)c1O	Mcl1-Noxa inh 51
COc1cccc(N=Cc2ccc(O)cc2O)c1	MCL1-BIM inh 43
COc1cccc(N2CCC(N3CCN(C)C(CCO)C3)CC2)c1 (stereo not given)	none (no result: Bim-Mcl-1, 14-3-3 Bad PPI, Mcl1 Bid PPI, Mcl1-Noxa inh)
COc1cc(/C=C2\Oc3cc(O)ccc3C2=O)ccc1O	none (no result: Bim-Mcl-1)
Cc1ccc(NC(=O)CN2C(=O)N/C(=C/c3ccco3)C2=O)cc1	Mcl1-Noxa inh 61.3
O=C(CSc1ncnc2scc(-c3ccccc3)c12)N1CCN(Cc2ccc3c(c2)OCO3)CC1	Mcl1-Noxa inh 61
CCOc1cccc(C2c3c(oc4ccccc4c3=O)C(=O)N2c2ccccn2)c1 (stereo not given)	none
Cc1ccc(C(=O)/C=C/c2cn(CN3CCN(C)CC3)c3ccccc23)cc1	none
Cc1sc2ncnc(NCCN3CCOCC3)c2c1C	Mcl1 Bid PPI 55
Cc1cc(=O)n2[nH]c(-c3ccsc3-n3c(C)ccc3C)cc2n1	Mcl1-Noxa inh 97 (no result: Bim-Mcl-1)
CC1Cc2ccccc2N1C(=O)CSCC(=O)O (stereo not given)	none
COc1cc2[nH]c3c(N4CCN(c5ccccn5)CC4)ncnc3c2cc1OC	Mcl1-Noxa inh 63.6
CC(=O)c1ccc(OCC(O)CN2CCOCC2)cc1 (stereo not given)	Mcl1-Noxa inh 64
COc1ccc(CCC(=O)NCc2cn3ccc(C)cc3n2)cc1	none
COc1ccc(O)c(C(=O)c2cc(SCC(=O)O)c3nc4sc5c(c4c(=O)n3c2)CCCC5)c1	Mcl1-Noxa inh 107.5 (no result: Bim-Mcl-1)
Nc1nonc1N/N=C/c1c(O)ccc2ccccc12	Mcl1-Noxa inh 51
Cc1nc2cc(-c3ccsc3-n3c(C)ccc3C)[nH]n2c(=O)c1Cl	Mcl1-Noxa inh 61
